Measurements reported in publication PMC4336329 (PLoS ONE, 2015).
About 14,000 (4.5%) of roughly 310,000 compounds showed an effect of 50% or more. Effects have a minus sign here. The entries come from a sample that favours strong results as a whole.

The molecules below were run against human ether-à-go-go-related gene (hERG) potassium channel (human, UniProt Q12809) (assay: primary screen, population patch clamp on CHO cells stably expressing hERG; higher = less effect of the substance).
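Note: peak tail current of the secondary pulse compared with the same well before compound.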

human ether-à-go-go-related gene (hERG) potassium channel, sequence (Q12809 whole entry, looked up): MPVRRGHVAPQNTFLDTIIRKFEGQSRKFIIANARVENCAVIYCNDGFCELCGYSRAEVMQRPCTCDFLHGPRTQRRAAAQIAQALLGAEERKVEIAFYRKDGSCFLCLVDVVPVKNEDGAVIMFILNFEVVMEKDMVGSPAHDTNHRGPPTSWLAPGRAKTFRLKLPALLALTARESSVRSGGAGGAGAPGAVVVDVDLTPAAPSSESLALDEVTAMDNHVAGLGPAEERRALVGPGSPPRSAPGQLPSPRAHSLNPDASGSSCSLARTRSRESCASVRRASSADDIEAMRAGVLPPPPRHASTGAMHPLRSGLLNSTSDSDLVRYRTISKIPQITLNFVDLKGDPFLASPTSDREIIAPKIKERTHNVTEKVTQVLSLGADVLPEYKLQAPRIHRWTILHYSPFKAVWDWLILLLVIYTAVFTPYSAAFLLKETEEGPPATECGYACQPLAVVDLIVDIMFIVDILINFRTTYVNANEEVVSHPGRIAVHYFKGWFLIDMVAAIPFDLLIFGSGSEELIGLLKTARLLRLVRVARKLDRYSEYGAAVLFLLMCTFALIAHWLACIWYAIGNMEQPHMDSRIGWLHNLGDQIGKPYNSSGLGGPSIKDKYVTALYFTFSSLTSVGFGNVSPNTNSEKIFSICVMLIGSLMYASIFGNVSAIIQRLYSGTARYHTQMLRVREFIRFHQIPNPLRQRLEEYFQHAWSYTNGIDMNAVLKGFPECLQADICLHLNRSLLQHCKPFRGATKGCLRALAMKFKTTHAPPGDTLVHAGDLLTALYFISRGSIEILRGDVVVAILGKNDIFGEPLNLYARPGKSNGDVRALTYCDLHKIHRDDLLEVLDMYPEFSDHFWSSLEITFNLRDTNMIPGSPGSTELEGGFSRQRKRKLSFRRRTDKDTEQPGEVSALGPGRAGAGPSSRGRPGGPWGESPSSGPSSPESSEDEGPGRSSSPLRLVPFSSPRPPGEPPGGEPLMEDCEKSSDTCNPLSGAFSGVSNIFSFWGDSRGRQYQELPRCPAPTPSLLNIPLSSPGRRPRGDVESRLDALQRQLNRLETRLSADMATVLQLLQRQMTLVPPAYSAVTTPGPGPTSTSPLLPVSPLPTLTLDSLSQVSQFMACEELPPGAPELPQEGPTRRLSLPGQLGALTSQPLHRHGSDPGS

| Structure (SMILES) | hERG current change (%, negative = inhibition) at 10uM [%] |
| --- | --- |
| COCC(C)NC(=O)CSc1nc2nn(-c3ccccc3)c(=O)c-2c2n1CCCCC2 (stereo not shown) | 8.5 |
| CN(CCC#N)C(=O)COC(=O)[C@H](Cc1ccccc1)N1C(=O)c2ccccc2C1=O | -2.25 |
| COCCn1c(=O)c2c(nc3n2CC(C)CN3CCc2ccccc2)n(C)c1=O (stereo not shown) | -56.6 |
| Cn1c(CO)cnc1SCc1ccc(Cl)cc1 | 0.94 |
| COc1ccccc1CN=c1c([N+](=O)[O-])nn(-c2ccc3c(c2)OCCO3)n1O | -7.21 |
| O=C(c1ccc(CN2CCOCC2)cc1)N1CCN(c2ccccc2)CC1 | 3.02 |
| CCN(CC)CCN(Cc1cc2ccc(C)cc2[nH]c1=O)C(=O)Nc1ccc(Cl)cc1 | -77.6 |
| CC(/C=N/NC(=O)CN1CCN(Cc2ccc(Cl)cc2)CC1)=C\c1ccco1 | -69.2 |
| O=C(NC1CCCCCC1)C1c2ccccc2C(=O)N1Cc1cccnc1 (stereo not shown) | -3.16 |
| COc1ccc(C(=O)O)cc1S(=O)(=O)Nc1ccc(C)cc1 | 23.1 |
| CC(C)=CCN1CCN(Cc2cccc3c2OCO3)CC1CCO (stereo not shown) | -12.6 |
| CCCCn1c(=O)n(C)c(=O)c2c(C(F)(F)F)cc(-c3ccncc3)nc21 | -28 |
| COc1cccc(/C=C2\SC(=S)N(CCC(=O)NNC(=O)c3ccccc3OC)C2=O)c1 | 18.5 |
| O=C(O)CCN(CC(=O)c1ccc(Cl)cc1)S(=O)(=O)c1ccc([N+](=O)[O-])cc1 | -13.7 |
| COC(=O)C1=CN(CCOC23CC4CC(CC(C4)C2)C3)C=C(C(=O)OC)C1c1ccsc1 | 10 |
| CC(C)CC1c2[nH]c3ccccc3c2CCN1C(=O)c1cnccn1 (stereo not shown) | 3.61 |
| CCN(CC)S(=O)(=O)c1cccc(C(=O)Nc2ccccc2)c1 | -28 |
| Cc1cc(OCc2nn[nH]n2)c2c3c(c(=O)oc2c1)CCC3 | 3.12 |
| CC(=N)C1=C(O)CC(C)(C)CC1=O | 1.84 |
| COc1ccc(S(=O)(=O)NNC(=O)c2csc(-n3nc(C)cc3C(F)(F)F)n2)cc1 | 19.9 |
| N#Cc1cnc(SCC(=O)N2CCCC2)nc1N | 13.1 |
| O=C(N/N=C/c1cccs1)c1cncc(Br)c1 | -10.1 |

| Structure (SMILES) | hERG current change (%, negative = inhibition) at 10uM [%] |
| --- | --- |
| CCCCn1nnnc1SCC(=O)N(CC)CC | 10.4 |
| COc1ccc(C(=O)N2CCC(C(=O)c3c(C)cc(C)cc3C)CC2)cc1 | -55.3 |
| COc1cccc(CN2CC(C(=O)N(C)Cc3ccnc4ccccc34)CCC2=O)c1 (stereo not shown) | -10.2 |
| CC(C)C1N=C(c2ccc3c(c2)OCO3)CC(c2ccccc2O)N1 (stereo not shown) | -20.5 |
| CCN(c1ccccc1)S(=O)(=O)c1ccc(C(=O)Nc2nccs2)cc1 | 8.62 |
| Cc1cccc2c(C(=O)O)c3cccc(C)c3nc12 | 1.39 |
| O=C(c1ccc(Cl)cc1)c1ccc(OCC(O)CN2CCCCC2)cc1 (stereo not shown) | -75.1 |
| O=c1c2oc3ccccc3c2ncn1Cc1ccc(Cl)cc1 | 11.7 |
| O=C(c1ccco1)N1CCN(S(=O)(=O)c2ccc(Cl)cc2)CC1 | 2.47 |
| CC(=O)Nc1ccc(NC(=O)C(C)OC(=O)CNC(=O)c2sc3ccccc3c2Cl)cc1 (stereo not shown) | 18.6 |
| O=C(Cc1ccc(Cl)cc1)Nc1ccccc1N1CCN(C(=O)c2ccccc2)CC1 | -72.1 |
| CSc1ccccc1NC(=O)CN(C)C(=O)Cc1c[nH]c2ccccc12 | -0.585 |
| Cc1ccc(C)c(NC(=O)c2ccc3nccnc3c2)c1 | 2.6 |
| CC1(C)NC(=O)N(CCCC(=O)Nc2ccc(C(F)(F)F)cc2)C1=O | -16.9 |
| CCOC(=O)C1CCCN(C(c2ccccn2)c2c(C)[nH]c3ccccc23)C1 (stereo not shown) | -54.3 |
| O=C(NC(=O)N1CCCCC1)c1ccc(Cl)cc1 | 15.7 |
| CCN(CC)CCNC(=S)Nc1ccc(Cl)cc1 | -21.7 |
| CCOc1ccccc1NC(=O)CCC(=O)Nc1ccc2nc(N3CCN(C)CC3)cc(C)c2c1 | 3.51 |
| CCN(CC)Cc1c(O)ccc2occ(C(=O)c3ccc(OC)cc3)c12 | -74.2 |
| Cc1ccc(NC(=S)N(Cc2ccccc2)C(C)C)cc1 | 12 |
| O=C(NC(=S)N1CCN(c2ccc([N+](=O)[O-])cc2)CC1)c1ccccc1F | -25.8 |
| Cc1c(O)ccc2c(CN3CCN(C/C=C/c4ccccc4)CC3)cc(=O)oc12 | -64.1 |

| Structure (SMILES) | hERG current change (%, negative = inhibition) at 10uM [%] |
| --- | --- |
| O=C(CSc1nnc(-c2cccs2)n1-c1ccccc1)NCC1CCCO1 (stereo not shown) | -74.1 |
| COc1ccc(C(=O)N2N=C(c3ccc(NS(C)(=O)=O)cc3)CC2c2cccs2)cc1 (stereo not shown) | -10.6 |
| CCn1ncc(C2=NOC(C(=O)Nc3c(C)nn(Cc4ccc(F)cc4)c3C)C2)c1C (stereo not shown) | 10.3 |
| CCC(C)NC(=O)CSc1nc2ccccc2c(=O)n1CCCN1CCCCC1 (stereo not shown) | -13.8 |
| O=c1cc(-c2ccccc2)c2ccc(O)c(CN3CCCCC3)c2o1 | -8.89 |
| O=C(COc1ccc(-c2ccccc2)cc1)N1CCN(C(=O)c2cccs2)CC1 | -41.8 |
| CCOC(=O)C1(Cc2cccc(OC)c2)CCN(CC2CC=CCC2)CC1 (stereo not shown) | -71.7 |
| Cn1nc(-c2ccc(N3CCOCC3)c(NS(=O)(=O)c3ccc(Cl)cc3)c2)c2ccccc2c1=O | -9.74 |
| Cc1ccc2nc(/C(C#N)=C\c3ccc(Oc4ccc(C(F)(F)F)cc4[N+](=O)[O-])cc3)[nH]c2c1 | 20.8 |
| Cc1cccc(Oc2coc3cc(OC(=O)c4cncc(Br)c4)ccc3c2=O)c1 | -5.03 |
| COc1ccc(S(=O)(=O)n2cccc2)c(OC)c1 | 5.65 |
| CCCCCCCN1C(Nc2ccccc2)=NC[C@@H]1CC(C)C | -73.7 |
| Cc1ccccc1NC(=O)CCC(=O)N/N=C/c1c[nH]c2ccccc12 | 2.16 |
| Cc1cc(C)c(C)c(S(=O)(=O)N2CCC(C(=O)NCCCN3CCCC3=O)CC2)c1C | -70 |
| COc1ccc(NC(=O)CNCCC2=CCCCC2)cc1 | 7.2 |
| COc1ccc(CNC(=O)[C@H](Cc2c[nH]c3ccccc23)NC(=O)[C@@H]2Cc3ccccc3CN2)cc1 | -53.9 |
| Cc1c(O)c(S(=O)(=O)c2ccccc2)c(=O)n(-c2ccccc2)c1-c1ccccc1 | 3.84 |
| COc1ccc([N+](=O)[O-])cc1NCc1cccc([N+](=O)[O-])c1 | -62.6 |
| O=C(c1cccc(S(=O)(=O)N2CCOCC2)c1)N(CCO)Cc1ccccc1 | -19.8 |
| Cc1cc(OCC(=O)N2C[C@H]3C[C@@H](C2)c2cccc(=O)n2C3)c2c(C)c(C)c(=O)oc2c1 | 0.123 |
| NS(=O)(=O)c1ccc(NCc2cc(Cl)ccc2OCc2ccccc2F)cc1 | -2.13 |
| CC(NS(=O)(=O)c1ccc(Cl)cc1)C(=O)NCCC1=CCCCC1 (stereo not shown) | -5.41 |

| Structure (SMILES) | hERG current change (%, negative = inhibition) at 10uM [%] |
| --- | --- |
| O=C1CC(c2ccccc2)Cc2nc(N3CCc4ccccc4C3)ncc21 (stereo not shown) | -2.75 |
| CCN1/C(=C/c2cccc[n+]2C)Sc2ccc(OC)cc21.[I-] | -67.3 |
| Nc1c(-c2cccc(Cl)c2)cnn1-c1ccccc1 | -60.3 |
| COc1ccc(/C=C(\NC(=O)c2ccc(Cl)cc2)C(=O)NCCCN2CCOCC2)cc1OC | 13.9 |
| COCCCNCCCOc1ccc(C(C)(C)c2ccccc2)cc1.O=C(O)C(=O)O | -19.9 |
| COc1ccc(NC(=O)NCc2ccc3c(c2)OCO3)c(OC)c1 | 11.5 |
| O=C(NC(=S)NCCCN1CCOCC1)c1ccc([N+](=O)[O-])cc1 | -33.4 |
| Cc1ccccc1CCNC(=O)C1CCCN(c2cnccn2)C1 (stereo not shown) | -0.76 |
| O=C1/C(=C/c2ccccc2Cl)SC(=S)N1CCCC(=O)N(CCO)c1ccccc1 | -12.8 |
| COc1cccc(CC2(CO)CCCN(Cc3ccc(-c4ccco4)cc3)C2)c1 (stereo not shown) | -3.75 |
| Cc1ccc(S(=O)(=O)N2CCN(C(=O)CN3CCCC3)C2)cc1 | -6.28 |
| COCCN(CC(=O)NCc1ccccc1)C(=O)CCC(=O)Nc1ccccn1 | 4.54 |
| CN(c1ccccc1)S(=O)(=O)c1cc(C(=O)OCC(N)=O)ccc1Cl | -4.09 |
| CCc1ccc(CN(C)C(=O)CCc2nnc(-c3ccc(-c4ccccc4)cc3)o2)nc1 | -65.1 |
| CCc1cccc(NC(=O)CN(c2ccc(C)cc2)S(=O)(=O)c2c(C)noc2C)c1 | 8.14 |
| Cc1ccc(Nc2nc(N)c([N+](=O)[O-])c(N3CCC(C)CC3)n2)cc1C | 7.13 |
| O=[N+]([O-])/C=C/c1ccc2c(ccn2Cc2ccccc2)c1 | 15.8 |
| Cc1cccc(OCC(=O)Nc2cccc(C(=O)NCC(C)C)c2)c1 | -17.4 |
| N#Cc1ccc(OCc2nnc(SCC(=O)c3ccccc3)n2-c2ccccc2)cc1 | -40.8 |
| COCC(C)NC(=O)C(C)Oc1ccccc1 (stereo not shown) | 12 |
| O=C(N/N=C/c1ccc(-c2ccccc2[N+](=O)[O-])o1)c1cncc(Br)c1 | -6.97 |
| CCn1ccnc1CN1CCc2c([nH]c3ccccc23)C1C(C)(C)C (stereo not shown) | -59.7 |
